From PubChem BioAssay AID1159580 (chemical genetic matrix, 2015)
“And” between values parts separate entries of the source, which are not always exact repeats. Identical values can stand only once. Out of some 5,500 compounds screened, about 2,000 (36%) were called active. Another 18% or so got no clear call; they are omitted. Rule as the data show it: active = normalized growth mostly below about 0.91 (no sharp cut-off); inconclusive = no clear call, values can overlap the other calls; inactive = mostly above about 0.92. Some of the results follow. Some structures have more than one record in an assay (separate samples or runs), and their calls can disagree.

Test: chemical genetic growth profiling, strain panel (AID 1159580);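 also: tested at 20 µM; growth read once vehicle control cultures reached saturation at 30 °C; 1 = growth at the plate median or of vehicle wells; lower values mean less growth of the strain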
Conditions: S. cerevisiae deletion strains, growth OD

Measured: normalized growth

Cc1ccc(Cl)c(Nc2ccccc2C(=O)O)c1Cl
active: locus YAL026C, strain drs2, stronger effect = lower value 0.787 | locus YAL030W, strain snc1, stronger effect = lower value 0.876 | locus YBL061C, strain skt5, stronger effect = lower value 0.884 | locus YBR009C, strain hhf1, stronger effect = lower value 0.856 | locus YBR023C, strain chs3, stronger effect = lower value 0.852 | locus YBR171W, strain sec66, stronger effect = lower value 0.817 | locus YBR229C, strain ROT2, stronger effect = lower value 0.884 | locus YBR231C, strain swc5, stronger effect = lower value 0.885 | locus YBR279W, strain paf1, stronger effect = lower value 0.867 | locus YCL011C, strain gbp2, stronger effect = lower value 0.852 | locus YCL016C, strain dcc1, stronger effect = lower value 0.818 | locus YCL029C, strain bik1, stronger effect = lower value 0.887 | locus YCL061C, strain MRC1, stronger effect = lower value 0.891 | locus YCL069W, strain vba3, stronger effect = lower value 0.866 | locus YCR088W, strain abp1, stronger effect = lower value 0.876 | locus YDL005C, strain med2, stronger effect = lower value 0.895 | locus YDL040C, strain nat1, stronger effect = lower value 0.894 | locus YDL192W, strain arf1, stronger effect = lower value 0.824 | locus YDR001C, strain nth1, stronger effect = lower value 0.871 | locus YDR101C, strain arx1, stronger effect = lower value 0.906 | locus YDR137W, strain rgp1, stronger effect = lower value 0.455 | locus YDR159W, strain sac3, stronger effect = lower value 0.766 | locus YDR162C, strain NBP2, stronger effect = lower value 0.794 | locus YDR297W, strain sur2, stronger effect = lower value 0.908 | locus YDR318W, strain mcm21, stronger effect = lower value 0.83 | locus YDR334W, strain swr1, stronger effect = lower value 0.879 | locus YDR335W, strain msn5, stronger effect = lower value 0.896 | locus YDR388W, stronger effect = lower value 0.87 | locus YDR392W, strain spt3, stronger effect = lower value 0.188 | locus YDR502C, strain sam2, stronger effect = lower value 0.835 | locus YEL003W, strain gim4, stronger effect = lower value 0.904 | locus YEL037C, strain rad23, stronger effect = lower value 0.901 | locus YEL061C, strain CIN8 (second series), stronger effect = lower value 0.885 | locus YEL061C, strain CIN8, stronger effect = lower value 0.888 | locus YER015W, strain faa2, stronger effect = lower value 0.926 | locus YER016W, strain bim1, stronger effect = lower value 0.91 | locus YER110C, stronger effect = lower value 0.866 | locus YER111C, strain swi4, stronger effect = lower value 0.876 | locus YER155C, strain BEM2 (second series), stronger effect = lower value 0.644 | locus YER155C, strain BEM2, stronger effect = lower value 0.839 | locus YGL086W, strain mad1, stronger effect = lower value 0.905 | locus YGL167C, strain pmr1, stronger effect = lower value 0.829 | locus YGL173C, strain kem1, stronger effect = lower value 0.85 | locus YGL227W, strain vid30, stronger effect = lower value 0.906 | locus YGL253W, strain hxk2, stronger effect = lower value 0.81 | locus YGR135W, strain pre9, stronger effect = lower value 0.795 | locus YHR013C, strain ard1, stronger effect = lower value 0.793 | locus YHR027C, strain rpn1, stronger effect = lower value 0.903 | locus YHR079C, strain IRE1 (second series), stronger effect = lower value 0.876 | locus YHR094C, strain hxt1, stronger effect = lower value 0.869 | locus YHR129C, strain ARP1, stronger effect = lower value 0.91 | locus YHR142W, strain chs7, stronger effect = lower value 0.737 | locus YHR200W, strain rpn10, stronger effect = lower value 0.882 | locus YIR030C, strain dcg1, stronger effect = lower value 0.868 | locus YJL092W, strain hpr5, stronger effect = lower value 0.872 | locus YJL095W, strain BCK1 (second series), stronger effect = lower value 0.822 | locus YJL129C, strain trk1, stronger effect = lower value 0.644 | locus YJL134W, strain LCB3, stronger effect = lower value 0.906 | locus YJL154C, strain vps35, stronger effect = lower value 0.891 | locus YJL164C, strain tpk1, stronger effect = lower value 0.866 | locus YJL166W, strain qcr8, stronger effect = lower value 0.864 | locus YJL168C, strain set2, stronger effect = lower value 0.892 | locus YJL187C, strain SWE1, stronger effect = lower value 0.891
0.901 (active) and 0.983 (inactive): locus YHR030C, strain SLT2, stronger effect = lower value
inactive: locus YAL013W, strain DEP1, stronger effect = lower value 0.938 | locus YAL021C, strain ccr4, stronger effect = lower value 0.917 | locus YAL040C, strain CLN3, stronger effect = lower value 0.916 | locus YBR021W, strain FUR4, stronger effect = lower value 0.954 | locus YCL061C, strain MRC1 (second series), stronger effect = lower value 0.965 | locus YDL035C, strain GPR1, stronger effect = lower value 0.939 | locus YDL074C, strain BRE1, stronger effect = lower value 0.799 | locus YDL101C, strain DUN1, stronger effect = lower value 0.957 | locus YDL185W, strain tfp1, stronger effect = lower value 0.953 | locus YDR069C, strain doa4, stronger effect = lower value 0.928 | locus YDR195W, strain ref2 1.11 | locus YDR363W, strain ESC2, stronger effect = lower value 0.985 | locus YER002W, strain NOP16, stronger effect = lower value 0.926 | locus YER167W, strain BCK2, stronger effect = lower value 0.905 | locus YFR010W, strain ubp6, stronger effect = lower value 0.931 | locus YGL078C, strain dbp3, stronger effect = lower value 0.969 | locus YGL240W, strain doc1, stronger effect = lower value 0.91 | locus YGL248W, strain PDE1, stronger effect = lower value 0.899 | locus YGR078C, strain PAC10, stronger effect = lower value 0.926 | locus YGR229C, strain SMI1, stronger effect = lower value 0.841 | locus YGR252W, strain gcn5, stronger effect = lower value 0.834 | locus YHR079C, strain IRE1, stronger effect = lower value 1.03 | locus YIL066C, strain RNR3, stronger effect = lower value 0.881 | locus YIL073C, strain SPO22, stronger effect = lower value 0.735 | locus YIL125W, strain kgd1, stronger effect = lower value 0.981 | locus YJL115W, strain asf1, stronger effect = lower value 0.934 | locus YJL187C, strain SWE1 (second series), stronger effect = lower value 0.897 | locus YJR043C, strain POL32, stronger effect = lower value 0.956
0.664 (active) and 0.986 (inactive): locus YJL095W, strain BCK1, stronger effect = lower value
0.879 (active) and 0.942 (inactive): locus YDR150W, strain NUM1, stronger effect = lower value
